Test results taken from ChEMBL document CHEMBL1961873, “Compounds: GSK PKIS; Assays: Nanosyn kinase panel” (2012).
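Further: reported values are averages (mean inhibition of CAMK2A).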

Each molecule was assayed against Calcium/calmodulin-dependent protein kinase type II subunit alpha (Homo sapiens) (UniProt Q9UQM7). Conditions: at 0.1 µM.
Chain of Calcium/calmodulin-dependent protein kinase type II subunit alpha (Homo sapiens) (Q9UQM7 whole entry): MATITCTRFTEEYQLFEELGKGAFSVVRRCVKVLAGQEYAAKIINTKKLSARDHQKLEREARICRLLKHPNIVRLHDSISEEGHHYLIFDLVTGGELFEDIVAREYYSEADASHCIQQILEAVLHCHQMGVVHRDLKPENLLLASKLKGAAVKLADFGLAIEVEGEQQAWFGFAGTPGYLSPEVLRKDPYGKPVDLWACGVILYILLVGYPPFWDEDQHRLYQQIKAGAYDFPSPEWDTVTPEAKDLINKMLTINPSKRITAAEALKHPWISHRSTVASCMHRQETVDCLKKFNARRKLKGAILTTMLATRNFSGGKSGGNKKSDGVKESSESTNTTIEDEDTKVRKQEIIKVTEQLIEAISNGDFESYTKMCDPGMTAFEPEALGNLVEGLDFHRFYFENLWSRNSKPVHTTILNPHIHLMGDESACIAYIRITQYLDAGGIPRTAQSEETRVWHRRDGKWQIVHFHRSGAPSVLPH
`CCCN1CCC(Oc2cc(Nc3nc(Nc4cccc(F)c4C(N)=O)c4cc[nH]c4n3)c(OC)cc2Cl)CC1` showed an inhibition of 0.13%. With `COc1cc(C)c(NC(=O)CN(C)C)cc1Nc1nc(Nc2cccc(F)c2C(N)=O)c2cc[nH]c2n1` the inhibition was 3.26%. For `CC1=C(C(=O)Nc2ccc3[nH]ncc3c2)C(c2ccc(Cl)c(Cl)c2)CC(=O)N1` (stereo not drawn), the inhibition was 1.87%. With `CCn1c(-c2nonc2N)nc2cncc(C(=O)N3CC[C@H](N)C3)c21` the inhibition was 3.71%. Work on `NS(=O)(=O)c1ccc(N/N=C2\C(=O)Nc3ccc(C(=O)NCCc4c[nH]cn4)cc32)cc1` yielded an inhibition of 5.62%. `CCCN1CCC=C(c2ccc(Nc3nc(Nc4ccccc4C(N)=O)c4cc[nH]c4n3)c(C)c2)C1` showed an inhibition of 3.75%. With `CCn1c(-c2nonc2N)nc2cncc(C(=O)N3CCNCC3)c21` the inhibition was 4.62%. `Nc1nc(-c2ccc3c(c2)C(=Cc2cc(Br)c(O)c(Br)c2)C(=O)N3)cs1` gave an inhibition of -5.57%. `COc1ccc2cc(-c3c(-c4ccncc4)nc(-c4ccc([S+](C)[O-])cc4)n3C)ccc2c1` (stereo not drawn) was tested, and the inhibition was 3.34%. Work on `CC(C)=Cc1cccc2c1/C(=N/Nc1ccc(S(N)(=O)=O)cc1)C(=O)N2` yielded an inhibition of 2.92%. Work on `CS(=O)(=O)CCNCc1nc(-c2ccc3ncnc(Nc4ccc(F)c(Cl)c4)c3c2)cs1` yielded an inhibition of 5.16%. With `NC(=O)c1ccc(-c2nc(-c3ccccn3)c(-c3ccc4c(c3)OCO4)[nH]2)cc1` the inhibition was 1.86%. `COC(=O)Nc1nc2cc(Oc3cccc(NC(=O)Nc4cc(C(F)(F)F)ccc4F)c3)ccc2[nH]1` gave an inhibition of 0.56%. With `Cc1nnc(-c2ccc(C)c(-c3ccc(C(=O)Nc4cccc(C#N)c4)cc3)c2)o1` the inhibition was 1.97%. `COc1ccc(-c2ccncc2)cc1C(N)=O` showed an inhibition of 1.71%. In the case of `CC(=O)Nc1cccc(C#Cc2cncnc2Nc2ccc(OCc3cccc(F)c3)c(Cl)c2)n1`, the inhibition is reported as 0.69%. Work on `Cc1ccc(C(=O)NC2CCCCC2)cc1-c1ccc(C(=O)NCC2CC2)cc1` yielded an inhibition of 4.8%. `COc1ccc(-c2nn3ncccc3c2-c2ccnc(Nc3ccc(Cl)c(C(F)(F)F)c3)n2)cc1` was tested, and the inhibition was 1.97%. Work on `CC1=C(C(=O)Nc2ccc3[nH]ncc3c2)C(c2ccc(F)cc2)NC(=O)N1` (stereo not drawn) yielded an inhibition of -0.47%. For `COc1cc2ncn(-c3cc(O[C@@H](C)c4ccccc4Cl)c(C(N)=O)s3)c2cc1OC`, the inhibition was 1.15%. `CS(=O)(=O)CCN(CC#N)Cc1ccc(-c2ccc3ncnc(Nc4ccc(OCc5cccc(F)c5)c(Cl)c4)c3c2)o1` was tested, and the inhibition was -0.98%. `O=C1NC(=O)C(c2ccccc2Cl)=C1Nc1cccc(O)c1` was tested, and the inhibition was 3.22%. For `COc1ccc(-c2coc3ncnc(N)c23)cc1`, the inhibition was 3.92%. With `CS(=O)(=O)CCNCc1ccc(-c2ccc3ncnc(Nc4ccc(OCc5ccccc5)c(Cl)c4)c3c2)o1` the inhibition was -1.33%. `COc1cc2ncn(-c3cc(O[C@H](C)c4ccccc4Cl)c(C(N)=O)s3)c2cc1OC` was tested, and the inhibition was 3.24%. For `CCn1c(-c2nonc2N)nc2cnc(Oc3cccc(NC(=O)c4ccc(OCCN5CCOCC5)cc4)c3)cc21`, the inhibition was 1.46%. `CCn1c(-c2nonc2N)nc2c(N3CCCC3)nccc21` showed an inhibition of -1.53%. `Cc1nn(C)c2cc(N(C)c3ccnc(Nc4cccc(S(N)(=O)=O)c4)n3)ccc12` was tested, and the inhibition was 1.6%. Work on `Fc1cccc(COc2ccc(Nc3ncnc4cc(-c5ccc[nH]5)sc34)cc2Cl)c1` yielded an inhibition of 0.3%. With `CCn1c(-c2nonc2N)nc2c(C#CC(C)(C)O)nc(CN3CCCC3)cc21` the inhibition was -0.97%. `O=C1Nc2ccc(C(=O)c3ccco3)cc2C1=Cc1cc(Cl)c(O)c(Cl)c1` gave an inhibition of 3.4%. `CC1=C(C(=O)Nc2ccc3[nH]ncc3c2)C(c2ccc3ccccc3c2)CC(=O)N1` (stereo not drawn) showed an inhibition of -0.08%. Molecule `Fc1cccc(COc2ccc(Nc3ncnc4sc(-c5cccs5)cc34)cc2Cl)c1` has an inhibition of -3%.
